According to article PMC4336329 (PLoS ONE, 2015):
In all, about 310,000 compounds went through this assay and about 14,000 (4.5%) showed an effect of 50% or more. Effects have a minus sign here. Only a selection was taken, and strong results are over-represented in it overall.

Biological target: human ether-à-go-go-related gene (hERG) potassium channel (human, UniProt Q12809)
Test: primary screen, population patch clamp on CHO cells stably expressing hERG; higher = less effect of the substance
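Note: peak tail current of the secondary pulse compared with the same well before compound.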

Chain of human ether-à-go-go-related gene (hERG) potassium channel (Q12809 whole entry, looked up): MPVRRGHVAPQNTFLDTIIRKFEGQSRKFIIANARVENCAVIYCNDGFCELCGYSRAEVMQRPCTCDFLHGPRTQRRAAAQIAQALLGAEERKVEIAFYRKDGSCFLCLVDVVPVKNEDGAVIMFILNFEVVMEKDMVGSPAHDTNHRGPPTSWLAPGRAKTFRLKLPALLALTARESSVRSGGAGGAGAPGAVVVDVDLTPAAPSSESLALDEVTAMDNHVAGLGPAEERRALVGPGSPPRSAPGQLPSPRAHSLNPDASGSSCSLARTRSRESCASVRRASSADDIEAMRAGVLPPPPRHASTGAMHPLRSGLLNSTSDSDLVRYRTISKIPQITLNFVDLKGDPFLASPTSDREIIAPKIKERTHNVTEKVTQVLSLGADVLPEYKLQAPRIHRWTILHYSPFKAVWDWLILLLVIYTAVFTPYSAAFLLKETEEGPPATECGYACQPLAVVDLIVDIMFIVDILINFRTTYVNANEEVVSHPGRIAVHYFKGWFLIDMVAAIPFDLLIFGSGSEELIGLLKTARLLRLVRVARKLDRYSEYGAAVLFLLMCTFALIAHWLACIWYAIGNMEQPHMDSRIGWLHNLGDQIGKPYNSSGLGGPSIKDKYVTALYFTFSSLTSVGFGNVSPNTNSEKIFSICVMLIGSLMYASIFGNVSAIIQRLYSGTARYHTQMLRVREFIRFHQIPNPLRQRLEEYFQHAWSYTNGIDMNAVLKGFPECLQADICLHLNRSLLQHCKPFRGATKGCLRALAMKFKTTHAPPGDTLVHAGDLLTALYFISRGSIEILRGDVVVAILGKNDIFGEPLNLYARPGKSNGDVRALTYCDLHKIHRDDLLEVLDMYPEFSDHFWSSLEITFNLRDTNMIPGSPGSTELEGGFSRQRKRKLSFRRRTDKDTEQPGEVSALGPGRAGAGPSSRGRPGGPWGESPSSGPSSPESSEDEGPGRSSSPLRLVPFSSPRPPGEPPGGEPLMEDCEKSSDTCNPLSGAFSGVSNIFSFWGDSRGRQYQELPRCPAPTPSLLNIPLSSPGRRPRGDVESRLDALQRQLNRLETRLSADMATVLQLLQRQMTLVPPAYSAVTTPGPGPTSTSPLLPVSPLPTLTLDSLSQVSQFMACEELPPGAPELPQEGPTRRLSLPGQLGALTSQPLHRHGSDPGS

Which “hERG current change (%, negative = inhibition) at 10uM” value does the source give for `O=C(c1ccc(N2CCN(C(=O)c3cccc(F)c3)CC2)cc1)c1cccc(F)c1` here?
The value was -12.5%.

Which “hERG current change (%, negative = inhibition) at 10uM” value does the source give for `COC(=O)N(NC(=O)C(O)(c1ccccc1)c1ccccc1)c1ccccc1` here?
Its value is 9.59%.

With `O=c1[nH]c(O)c(C=Nc2ccccc2Oc2ccccc2)c(=O)[nH]1` as the compound, how does the “hERG current change (%, negative = inhibition) at 10uM” value read?
Its value is 15.9%.

Which “hERG current change (%, negative = inhibition) at 10uM” value does the source give for `CCN(CC(=O)NCc1ccc(F)cc1)C(=O)c1ccc(C(=O)c2ccccc2)cc1` here?
The value was -42.3%.

For `O=C(c1ccc(Cl)cc1)N1CCC(C(=O)N2CCCc3ccccc32)CC1`, which “hERG current change (%, negative = inhibition) at 10uM” value is on record?
The value was -76.4%.

With `Cc1ccccc1-c1nc(SCc2ccccn2)c2c(=O)n(C)c(=O)n(C)c2n1` as the compound, how does the “hERG current change (%, negative = inhibition) at 10uM” value read?
The value was 28.7%.

With `C/C(=N\NC(=O)c1ccc(O)cc1)c1cc2ccccc2o1` as the compound, how does the “hERG current change (%, negative = inhibition) at 10uM” value read?
Its value is -50.3%.

For `O=C(c1ccc(Br)o1)N1CCN(c2ccc(F)cc2)CC1`, which “hERG current change (%, negative = inhibition) at 10uM” value is on record?
The value was -45.6%.

`CCOc1ccc(NC(=S)N2CCC(C(O)(c3ccccc3)c3ccccc3)CC2)cc1` was tested. Which “hERG current change (%, negative = inhibition) at 10uM” value did it give?
Its value is -13%.

How did the “hERG current change (%, negative = inhibition) at 10uM” value turn out when `CC(C)C(=O)NC(c1ccccc1Cl)c1c(O)ccc2ccccc12` (stereo not drawn) was run?
The value was 7.79%.

Which “hERG current change (%, negative = inhibition) at 10uM” value does the source give for `CCCN1CCC(=O)N(CCSc2ccccc2)CC1` here?
The value was -15.1%.

`COc1cc(CNC(=O)c2ccc3c(c2)S(=O)(=O)c2ccccc2C3=O)cc(OC)c1` was tested. Which “hERG current change (%, negative = inhibition) at 10uM” value did it give?
Its value is -0.0926%.

How did the “hERG current change (%, negative = inhibition) at 10uM” value turn out when `Cc1csc(=O)n1CC(=O)OCC(=O)Nc1cc(Cl)ccc1[N+](=O)[O-]` was run?
The value was -17.8%.

`COCCn1c(SCC(=O)Nc2cc(C(C)(C)C)nn2-c2ccccc2)nc2ccccc2c1=O` was tested. Which “hERG current change (%, negative = inhibition) at 10uM” value did it give?
Its value is -4.39%.

`CN(CC(=O)Nc1cccc(F)c1)C(=O)c1ccccc1CCc1ccccc1` was tested. Which “hERG current change (%, negative = inhibition) at 10uM” value did it give?
Its value is 3.08%.

Which “hERG current change (%, negative = inhibition) at 10uM” value does the source give for `COc1ccccc1C1OC(c2cccc([N+](=O)[O-])c2)=NN1C(C)=O` (stereo not drawn) here?
The value was -62%.

Which “hERG current change (%, negative = inhibition) at 10uM” value does the source give for `Cc1cccc2nc(CSc3nnc(N)s3)cn12` here?
Its value is -9.23%.

`Cc1cccc(CN2CCc3c([nH]c4ccccc34)C2C(C)(C)C)n1` (stereo not drawn) was tested. Which “hERG current change (%, negative = inhibition) at 10uM” value did it give?
Its value is 3.57%.

`Cc1cc(C)c2nc(N(CCN(C)C)C(=O)c3ccc4ccccc4c3)sc2c1.Cl` was tested. Which “hERG current change (%, negative = inhibition) at 10uM” value did it give?
The value was 11.6%.

For `O=C(Nc1ccccc1C(=O)Nc1ccc(Br)cn1)c1cccc([N+](=O)[O-])c1`, which “hERG current change (%, negative = inhibition) at 10uM” value is on record?
Its value is 16.6%.

How did the “hERG current change (%, negative = inhibition) at 10uM” value turn out when `CC(C)[C@H](NC(=O)c1ccco1)C(=O)OCC(=O)NC12CC3CC(CC(C3)C1)C2` was run?
The value was -18.7%.

For `NS(=O)(=O)c1cccnc1Nc1c(Cl)cccc1Cl`, which “hERG current change (%, negative = inhibition) at 10uM” value is on record?
The value was 10.6%.

`Cc1sc2ncnc(Nc3ccccc3)c2c1C` was tested. Which “hERG current change (%, negative = inhibition) at 10uM” value did it give?
The value was 2.79%.

For `c1ccc(C[C@H]2CNCCN2CC2(c3ccccc3)CC2)cc1`, which “hERG current change (%, negative = inhibition) at 10uM” value is on record?
The value was -14.9%.

For `Clc1ccc2nc(C3CCN(Cc4nnnn4C4CCCCC4)CC3)[nH]c2c1`, which “hERG current change (%, negative = inhibition) at 10uM” value is on record?
The value was -59.2%.

How did the “hERG current change (%, negative = inhibition) at 10uM” value turn out when `COc1ccc(-c2noc(=O)n2Cc2ccc(C#N)cc2)cc1` was run?
Its value is -70.1%.

For `CCc1cccc(CC)c1NC(=S)NCc1nc2ccccc2[nH]1`, which “hERG current change (%, negative = inhibition) at 10uM” value is on record?
The value was 3.09%.

For `COC(=O)C(NC(C)=O)(Nc1nc2c(s1)CCCC2)C(F)(F)F` (stereo not drawn), which “hERG current change (%, negative = inhibition) at 10uM” value is on record?
Its value is -4.29%.

For `CC(C)(C(N)=O)N1CCN(c2ncc(C(F)(F)F)cc2Cl)CC1`, which “hERG current change (%, negative = inhibition) at 10uM” value is on record?
Its value is -42.4%.

Which “hERG current change (%, negative = inhibition) at 10uM” value does the source give for `CCCCCSc1cc(OC)c(CCNC)cc1OC.O=C(O)/C=C\C(=O)O` here?
Its value is -48.2%.

For `O=C(/C=C/c1cccs1)Nc1sc2c(c1C(=O)O)CCCC2`, which “hERG current change (%, negative = inhibition) at 10uM” value is on record?
The value was 28.5%.

Which “hERG current change (%, negative = inhibition) at 10uM” value does the source give for `CCOC(=O)C1(Cc2cccc(OC)c2)CCN(Cc2ccon2)CC1` here?
The value was 1.68%.

With `O=S(=O)(Nc1cccnc1Cl)c1ccc2c(c1)OCCO2` as the compound, how does the “hERG current change (%, negative = inhibition) at 10uM” value read?
The value was 15.4%.

Which “hERG current change (%, negative = inhibition) at 10uM” value does the source give for `COc1ccc(C[C@H]2CN3C(=NC[C@@H]3Cc3ccc(O)cc3)N2C[C@H](C)NC(=O)CCC2CCCCC2)cc1` here?
Its value is -66.1%.

`CC(C)C(NC(=O)CN(c1cccc(F)c1)S(C)(=O)=O)C(C)C` was tested. Which “hERG current change (%, negative = inhibition) at 10uM” value did it give?
Its value is 1.21%.

`Cc1ccc2c(c1)sc(-c1ccc(N(C)C)cc1)[n+]2C.[I-]` was tested. Which “hERG current change (%, negative = inhibition) at 10uM” value did it give?
The value was -60%.

For `O=C(/C=C/c1ccccc1)N1CCC(N2CCC(C(=O)N3CCOCC3)CC2)CC1`, which “hERG current change (%, negative = inhibition) at 10uM” value is on record?
The value was -23.4%.

`CSc1cccc(NC(=O)CCCOc2ccc(Cl)cc2C)c1` was tested. Which “hERG current change (%, negative = inhibition) at 10uM” value did it give?
The value was -2.48%.

`CCOC(=O)c1c(-c2cccs2)csc1NC(C)=O` was tested. Which “hERG current change (%, negative = inhibition) at 10uM” value did it give?
Its value is -1.29%.

How did the “hERG current change (%, negative = inhibition) at 10uM” value turn out when `CC(Nc1ccccc1CO)C(=O)Nc1cccc(Cl)c1Cl` (stereo not drawn) was run?
The value was 5.35%.

Which “hERG current change (%, negative = inhibition) at 10uM” value does the source give for `Cc1ccc(-c2csc(N3CCN(CCCn4c(C(F)(F)F)nc5ccccc54)CC3)n2)cc1` here?
Its value is -4.95%.

Which “hERG current change (%, negative = inhibition) at 10uM” value does the source give for `CCN(CC(=O)NCc1ccc(Cl)cc1)C(=O)Cc1ccc(OC)cc1` here?
Its value is -75.7%.

For `CCCCNC(=O)Nc1nnc(SCC(=O)OCC)s1`, which “hERG current change (%, negative = inhibition) at 10uM” value is on record?
The value was -91.2%.

For `O=C1c2ccccc2C(=O)C12OC2c1ccc(Cl)cc1Cl` (stereo not drawn), which “hERG current change (%, negative = inhibition) at 10uM” value is on record?
The value was 4.07%.

Which “hERG current change (%, negative = inhibition) at 10uM” value does the source give for `O=[N+]([O-])c1cccc(-n2nncc2-c2ccccc2)c1` here?
The value was -1.23%.
